High-throughput results as filed in PubChem.
Hits are enriched below; roughly 6.9% of the tested compounds scored in any of these assays.
L3MBTL1 inh: L3MBTL1 (human) inhibition. Q9Y468. hit rate 0.66% among 230,000. Potency, µM (doses to about 57.1 µM), inactives show at the top dose activity, negative = inhibition, usual class: inhibitors. AlphaScreen L3MBTL1–H3K9me1 peptide binding; note: % is set by controls: 0 for no effect and ±100 for the full control effect; nearly all actives have a fitted effect of over 60% in size
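First, the protein-peptide complex forms for 30 min at room temperature (L3MBTL1 50 nM, biotinylated H3K9me1 peptide 75 nM). Next, compounds are pin-transferred and incubated 30 min. Finally, AlphaScreen beads are added and read after 30 min.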
JMJD2A Tudor inh: JMJD2A Tudor domain (human) inhibition | O75164 | AlphaScreen JMJD2A-Tudor / H3K4me3 peptide binding | Potency, µM (titrated, usually from 114 µM), without a hit: top-dose activity change, negative = inhibition, most hits filed as inhibitors | hit rate 4.4% among 390,000; note: % is set by controls: 0 for no effect and ±100 for the full control effect; nearly all actives have a fitted effect of over 50% in size
PLK1 PBD inh: PLK1 (human) polo-box domain binding inhibition | Plk1 PBD binding of FITC phosphopeptide, fluorescence polarization | Potency, µM, without a hit: max response, negative = inhibition, most hits filed as inhibitors | P53350 | AID 720504 | hit rate 2.8% among 360,000; note: series mostly up to about 57 µM; % is set by controls: 0 for no effect and ±100 for the full control effect; nearly all actives have a fitted effect of over 65% in size
HP1b binding inh: inhibitors of HP1-beta chromodomain binding to methylated histone tails; hit rate 0.56% among 390,000; Potency, µM (doses to about 114 µM), inactives show at the top dose activity change, negative = inhibition, usual class: inhibitors; P83916; AID 540317; AlphaScreen HP1-beta / biotin-H3K9me3 peptide binding; note: nearly all actives have a fitted effect of over 70% in size
Target sequence (P83916 whole entry, looked up): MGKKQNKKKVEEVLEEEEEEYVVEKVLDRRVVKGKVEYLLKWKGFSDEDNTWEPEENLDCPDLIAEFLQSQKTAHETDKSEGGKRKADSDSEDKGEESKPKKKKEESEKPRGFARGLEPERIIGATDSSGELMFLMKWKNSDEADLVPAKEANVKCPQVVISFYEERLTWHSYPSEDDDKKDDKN
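Compound inhibition of the preformed complex between 50 nM HP1-beta and 50 nM biotinylated H3K9me3 peptide was read by AlphaScreen. Buffer was PBS pH 7.4 with 0.01% Tween-20. Incubations ran 30 min at room temperature, with 10 ug/mL donor/acceptor beads.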
BAZ2B inh: BAZ2B (human) inhibition; Q9UIF8; AlphaScreen BAZ2B-H3K14Ac peptide displacement; Potency, µM (highest dose often 114 µM), without a hit: at the top dose activity change, negative = inhibition, most hits filed as inhibitors; hit rate 4.4% among 360,000; AID 504333; note: % is set by controls: 0 for no effect and ±100 for the full control effect; nearly all actives have a fitted effect of over 60% in size
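Compounds, titrated to a top concentration of 110 uM, were incubated 30 min at room temperature with preformed BAZ2B/acetyl-K14 H3 peptide complex (50 nM each). Proximity signal was measured by AlphaScreen after 20 min with beads.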
VDR inh: inhibitors of human vitamin D receptor | Potency, µM, without a hit: max response, negative = inhibition, most hits filed as inhibitors | VDR-SRC2-3 peptide fluorescence polarization, 2 h | hit rate 0.93% among 400,000 | AID 504847 | P11473; note: % is set by controls: 0 for no effect and ±100 for the full control effect
Target sequence (P11473 whole entry, looked up): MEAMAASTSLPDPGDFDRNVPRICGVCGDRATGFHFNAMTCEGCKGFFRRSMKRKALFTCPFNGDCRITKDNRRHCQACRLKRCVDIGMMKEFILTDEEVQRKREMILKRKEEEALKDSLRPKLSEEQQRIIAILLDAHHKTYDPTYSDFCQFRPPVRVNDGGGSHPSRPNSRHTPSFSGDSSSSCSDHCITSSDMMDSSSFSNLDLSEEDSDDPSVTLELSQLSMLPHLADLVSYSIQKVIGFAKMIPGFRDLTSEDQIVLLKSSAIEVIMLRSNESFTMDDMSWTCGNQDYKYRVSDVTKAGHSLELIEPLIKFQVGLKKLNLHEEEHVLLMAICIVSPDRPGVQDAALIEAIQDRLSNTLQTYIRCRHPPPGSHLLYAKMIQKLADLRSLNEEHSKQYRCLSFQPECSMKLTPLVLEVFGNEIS
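Measured by FP: displacement of SRC2-3 coactivator peptide from VDR by library compounds, following a two-hour ambient incubation.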
* = called active by the depositor; ? = inconclusive; nt = no result shown; [ ] = dose if it differs, or a comment. Calls come from the whole dose curve; as a rule, active = well fitted curve in the direction sought with a large enough effect; inconclusive = small, poorly fitted or top-dose-only effect, or another doubt; inactive = no such curve, though single readings can be large; an effect the other way counts as inactive or inconclusive. Potency is the fitted concentration of half-maximal effect.

SMILES	L3MBTL1 inh	JMJD2A Tudor inh	PLK1 PBD inh	HP1b binding inh	BAZ2B inh	VDR inh
CCN1CCN(CCNC(=O)c2ccc(/C=C3/Sc4ccccc4N(Cc4cccc(Cl)c4)C3=O)cc2)CC1	nt	22µM*	-1%	?	-37%	24%
O=C(O)Cc1cccc2ccccc12	-4%	-10%	6%	27%	5%	-3%
CCc1ccc([C@@H]2CC=C(C(=O)O)[C@H](c3cccc(Cl)c3)N2S(=O)(=O)c2ccc(C)cc2)cc1	5%	-8%	21µM*	28%	-34%	-26%
CN(Cc1ccccc1)C(=O)NC1CCCCC1	-5%	-2%	-4%	36%	45%	18%
O=C(CCS(=O)(=O)c1cc2c(cc1Cl)NC(=O)CO2)NCc1ccc(Cl)cc1	nt	-3%	nt	13%	-37%	9%
COc1ccc(NS(=O)(=O)c2ccc3c(c2)CCC(=O)N3)cc1	nt	-13%	nt	nt	nt	nt
CCCN(CCC)CC(O)Cn1cc(/C=C/C(=O)c2ccc(OC)cc2)c2ccccc21 (centres undefined)	nt	45µM*	nt	-19%	?	-5%
CC(=O)OCc1cnc(C)c2oc(=O)c(C(=O)Nc3ccc(C)cc3Cl)cc12	nt	-10%	nt	12%	0%	5%
Cc1ccc(N/N=C(\C#N)C(=N)N2CCCCCC2)cc1	nt	-12%	-5%	24%	nt	-14%
O=c1[nH]nc(CNc2cccc(C(F)(F)F)c2)c2ccccc12	7%	6%	0%	25%	-4%	-24%
O=C(CCS(=O)(=O)c1ccc(Br)cc1)NCCc1ccccc1	nt	40µM*	30µM*	?	?	18%
Cc1ccc(CNCC(=O)Nc2ccc(N3CCOCC3)cc2)cc1	-5%	1.4µM*	-1%	40µM*	35µM*	-1%
CCCCn1c(=O)[nH]c(=O)c2c1nc(Cn1ncc(Cl)c(Cl)c1=O)n2CCC	nt	?	30µM*	-27%[57 µM]	3%	?
COCCn1c(-c2ccccc2)csc1=Nc1cccnc1	?	?	-11%	?	40µM*	19%
CC(C)=NOc1nc(N(C)C)nc(N2CCOCC2)n1	-6%	56µM*	30µM*	-1%	-14%	?
CCOC(=O)c1sc(=S)n(-c2ccc(F)c(F)c2)c1N	-5%	?	24µM*	-39%	4%	89µM*
CC(=O)Nc1nc(C)c(C(C)=O)s1	nt	-7%	1%	18%	5%	-2%
C/C(=N\NC(=O)c1cccs1)c1cccnc1	nt	18µM*	21µM*	-10%	nt	79µM*
O=C(CCSc1nnc2scc(-c3ccccc3)n12)NCc1ccc2c(c1)OCO2	-7%	-18%	-5%	14%	0%	-5%
C/C(=N\NC(=O)Cc1csc(N2CCOCC2)n1)c1ccccc1	nt	5%	-2%	18%	2%	7%
O=C(NN1CCOCC1)c1cccc2ccccc12	6%	50µM*	30µM*	2%	-4%	?
CSc1nc(N(CCO)CCO)c2sc3nc(-c4ccco4)c4c(c3c2n1)CCC4	2.5µM*	-35%[11.4 µM]	?	11µM*	?	-11%
O=C(NCCCCc1ccccc1)c1cccc(NC(=O)C2CC2)c1	nt	56µM*	19µM*	33%	nt	79µM*
COc1ccc(Cc2ccccc2C(=O)O)cc1	nt	-10%	-9%	9%[57 µM]	nt	10%
COCCNC(=O)C(C)N1c2cccc3cccc(c23)S1(=O)=O (centres undefined)	5%	-35%	?	-1%	7%	-1%
SMILES	L3MBTL1 inh	JMJD2A Tudor inh	PLK1 PBD inh	HP1b binding inh	BAZ2B inh	VDR inh
COc1ccc(NS(=O)(=O)c2ccc(Cl)c(C(=O)O)c2)cc1S(=O)(=O)N1CCCCC1	-14%	-14%	?	26%	-18%	6%
CCc1ccc(NC(=O)Cn2ncc3c(C)n(Cc4cccc(Cl)c4)c(C)c3c2=O)cc1	nt	-8%	nt	22%	79µM*	1%
CCOc1ccccc1NC(=O)Cn1c(=O)ccc2cc(S(=O)(=O)N3CCC(C)CC3)ccc21	nt	-15%	nt	13%[57 µM]	2%	-3%
COc1ccc(CC(=O)Nc2nc3ccccc3s2)cc1S(=O)(=O)N1CCOCC1	-3%	?	21µM*	-18%	-19%	?
Cc1cccc(Cn2c(O)c(N=NC(=S)Nc3ccccc3F)c3ccccc32)c1	nt	10µM*	-4%	-12%	8.9µM*	-19%
O=C(NC(=S)NNS(=O)(=O)c1ccccc1)c1cccnc1	5%	-10%	?	45%	11%	20%
COc1cccc(-c2ccc3ncnc(NCCc4c[nH]c5ccc(OC)cc45)c3c2)c1	nt	nt	nt	nt	nt	5%
CCOC(=O)COc1ccc(CC)cc1C(=O)c1ccn2nc(-c3ccc(C)cc3)cc2n1	nt	4%	nt	58%	-21%	-4%
CCOC(=O)CCCCC(=O)c1[nH]c(=O)[nH]c1CSCCO	nt	79µM*	-3%	-30%	13µM*	3%
COc1cccc(CNC(=O)c2cc(COc3c(F)cccc3F)on2)c1	14%	27%	-6%	89%	18%	-11%
C=CCOc1ccc(CNn2c(C)n[nH]c2=S)cc1OC	-12%	20µM*	-6%	49%	0%	22%
Cc1ccc(NS(=O)(=O)c2ccc3ccccc3c2)cc1C	nt	-14%	nt	nt	nt	nt
CCOC(=O)C1=C(C)N=c2s/c(=C/c3ccccc3)c(=O)n2C1c1ccc(OC)c(OC)c1 (centres undefined)	4%	-2%	-3%	20%	9%	-10%
Cc1nc2c(c(C)c1CCC(=O)Nc1cccc(C(F)(F)F)c1)c(=O)n(C)c(=O)n2C	nt	-6%	nt	-4%	-11%	-9%
CN1CCC(=NNC(=O)C(=O)NC2CCCC2)CC1	nt	40µM*	-6%	5%	?	-2%
Cc1cc(-c2n[nH]c(=S)n2Cc2ccco2)n(C)n1	7%	20µM*	-11%	28%	-3%	-10%
COc1cc(N=Nc2ccc(Br)cc2)cc(C=O)c1O	nt	nt	27µM*	nt	nt	nt
CC1=C(C(N)=O)C(c2cccs2)NC(=O)N1 (centres undefined)	nt	3%	3%	31%	-16%	15%
CC(C)(c1ccc(O)c([N+](=O)[O-])c1)c1ccc(O)c([N+](=O)[O-])c1	nt	56µM*	-5%	?	nt	17%
CCc1ccc(NC(=O)c2cnn3c(C(F)F)cc(C)nc23)cc1	-10%	-10%	-9%	17%	-13%	-6%
